Molecular target: AT4G31550 (Arabidopsis thaliana, UniProt Q9SV15 228-325)
Assay: DPI-ELISA; DPI-ELISA, streptavidin 384-well plate, 1-2 pmol biotinylated dsDNA per well, crude native E. coli extract, anti-His detection; buffer as in Brand et al. [46],; high values mean tight binding
Conditions: tags: C-terminal His (pET-DEST42); label: 5' biotin on forward strand; dsDNA, one strand shown

Chain of AT4G31550 (Q9SV15 228-325): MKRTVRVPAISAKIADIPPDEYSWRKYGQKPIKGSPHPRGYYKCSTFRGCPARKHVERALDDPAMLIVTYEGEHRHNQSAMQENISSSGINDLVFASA

Row | Sequence | binding signal [absorbance]
1 | AAAAAAAGGGTGCTATTCGTCGACACAAAA | 0.63 ± 0.141
2 | AAAAAATTAGACGCTACACTTACGGTAAAA | 0.665 ± 0.106
3 | AAAAAACTGGTGTATCTCCTCAATTAAAAA | 0.635 ± 0.0636
4 | AAAAAATTCTTTTTTCTTCAAGGTCTAAAA | 0.565 ± 0.0212
5 | AAAAAAGCCTTTACCCTTGTTCCTCTAAAA | 0.69 ± 0.17
6 | AAAAAACCTCTTGTCTCTGCTCTCCCAAAA | 0.575 ± 0.106
7 | AAAAAAGCGCGCCCGCACTGTTAATAAAAA | 0.635 ± 0.106
8 | AAAAAACCGTCTTATCTCTCGTCCCTAAAA | 0.565 ± 0.12
9 | AAAAAAATTCGCAACCCTCACGTTCGAAAA | 0.67 ± 0.0566
10 | AAAAAAGTCCCGCGCTAAGCTTTAAAAAAA | 0.615 ± 0.106
11 | AAAAAAGCTCGTCTCCGCCTCCTGCTAAAA | 0.785 ± 0.262
12 | AAAAAAGCTGTCACTGTAGTCGGTCCAAAA | 0.67 ± 0.0707
13 | AAAAAACTAACCGTCGCAGGCGTGTGAAAA | 0.715 ± 0.134
14 | AAAAAACCTTACCTCATCCCTATCCCAAAA | 0.605 ± 0.134
